From PubChem BioAssay (NCI)
Compounds without any hit were thinned out: in the full panel of roughly 83,000, 20% have a hit.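 How to read the values: 0–100, growth inhibition (40 = 60% inhibited); 0, no net growth; -100 to 0, cell death (-40 = 40% of starting cells died; -100 = all dead).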 The source made the active and inactive calls. How the source made its calls: active means growth percent below 10; inactive means the rest.

What was measured:
Experiment in all cases: NCI-60 one-dose screen, 48 h (100 = growth as untreated, 0 = no growth, -100 = all killed)
Details in all cases: 10 µM unless noted
SK-MEL-2 melanoma = test system: SK-MEL-2 melanoma
EKVX NSCLC = test system: EKVX NSCLC
SN12C renal = test system: SN12C renal
UO-31 renal = test system: UO-31 renal
TK-10 renal = test system: TK-10 renal
ACHN renal = test system: ACHN renal
A498 renal = test system: A498 renal
CCRF-CEM leukemia = test system: CCRF-CEM leukemia
MOLT-4 leukemia = test system: MOLT-4 leukemia
SR leukemia = test system: SR leukemia
RPMI-8226 leukemia = test system: RPMI-8226 leukemia
OVCAR-8 ovarian = test system: OVCAR-8 ovarian
OVCAR-5 ovarian = test system: OVCAR-5 ovarian
OVCAR-4 ovarian = test system: OVCAR-4 ovarian
SK-OV-3 ovarian = test system: SK-OV-3 ovarian
IGROV1 ovarian = test system: IGROV1 ovarian
OVCAR-3 ovarian = test system: OVCAR-3 ovarian
HS 578T breast = test system: HS 578T breast
NCI/ADR-RES ovarian = test system: NCI/ADR-RES ovarian
T-47D breast = test system: T-47D breast

Measured: growth

NC(=O)CN1C(=O)c2ccccc2C1=O
inactive: SK-MEL-2 melanoma 108% | EKVX NSCLC 104% | SN12C renal 97.7% | UO-31 renal 90.4% | TK-10 renal 103% | ACHN renal 105% | A498 renal 92% | CCRF-CEM leukemia 96.6% | MOLT-4 leukemia 99.1% | SR leukemia 87.8% | RPMI-8226 leukemia 105% | OVCAR-8 ovarian 103% | OVCAR-5 ovarian 102% | OVCAR-4 ovarian 110% | SK-OV-3 ovarian 106% | IGROV1 ovarian 105% | OVCAR-3 ovarian 106% | HS 578T breast 104% | NCI/ADR-RES ovarian 102% | T-47D breast 89.9%

Cc1c(Cl)cccc1NC(=O)c1sc2nc3c(cc2c1N)CCCCCC3
active: A498 renal -9.95% | OVCAR-3 ovarian -18.1%
inactive: SK-MEL-2 melanoma 11.8% | EKVX NSCLC 39.8% | SN12C renal 42.4% | UO-31 renal 55.4% | TK-10 renal 44.9% | ACHN renal 41.8% | CCRF-CEM leukemia 10.9% | MOLT-4 leukemia 17.3% | SR leukemia 16% | RPMI-8226 leukemia 18.4% | OVCAR-8 ovarian 17.5% | OVCAR-5 ovarian 46.7% | OVCAR-4 ovarian 46.8% | SK-OV-3 ovarian 34.8% | IGROV1 ovarian 42.9% | HS 578T breast 24.6% | NCI/ADR-RES ovarian 17.1% | T-47D breast 40.2%

C#Cc1ccccc1NC(=O)c1sc2nc3c(cc2c1N)CCCCC3
inactive: SK-MEL-2 melanoma 101% | EKVX NSCLC 84.8% | SN12C renal 98.2% | UO-31 renal 85.4% | TK-10 renal 117% | ACHN renal 101% | A498 renal 94.1% | CCRF-CEM leukemia 93.8% | MOLT-4 leukemia 94.5% | SR leukemia 81.2% | RPMI-8226 leukemia 97.4% | OVCAR-8 ovarian 100% | OVCAR-5 ovarian 105% | OVCAR-4 ovarian 103% | SK-OV-3 ovarian 100% | IGROV1 ovarian 103% | OVCAR-3 ovarian 105% | HS 578T breast 99.6% | NCI/ADR-RES ovarian 105% | T-47D breast 95%

O=C(Nc1cc(Nc2ncccc2-c2ncnc3nc[nH]c23)ccc1F)c1cc(C(F)(F)F)cc(C(F)(F)F)c1
active: SK-MEL-2 melanoma -40% | UO-31 renal -37.4% | TK-10 renal -16.9% | ACHN renal -7.8% | A498 renal -19.1% | CCRF-CEM leukemia 2.41% | MOLT-4 leukemia -33.6% | SR leukemia -21.1% | RPMI-8226 leukemia -13% | OVCAR-8 ovarian -9.42% | OVCAR-5 ovarian -41% | OVCAR-4 ovarian -48.5% | SK-OV-3 ovarian -18% | IGROV1 ovarian 2.77% | OVCAR-3 ovarian -1.23% | HS 578T breast -19.1% | NCI/ADR-RES ovarian -20.8%
inactive: EKVX NSCLC 20.4% | SN12C renal 16.5% | T-47D breast 11.1%

c1ccc(-c2cn3ccnc3c(-c3ccc4c(c3)ncn4C3CCCCC3)n2)cc1
inactive: SK-MEL-2 melanoma 106% | EKVX NSCLC 97.5% | SN12C renal 95.2% | UO-31 renal 79.1% | TK-10 renal 106% | ACHN renal 104% | A498 renal 106% | CCRF-CEM leukemia 88.3% | MOLT-4 leukemia 60.3% | SR leukemia 55.4% | RPMI-8226 leukemia 81.7% | OVCAR-8 ovarian 101% | OVCAR-5 ovarian 103% | OVCAR-4 ovarian 101% | SK-OV-3 ovarian 104% | IGROV1 ovarian 106% | OVCAR-3 ovarian 101% | HS 578T breast 101% | NCI/ADR-RES ovarian 100% | T-47D breast 74.5%

CCCNc1nc(C)[nH]c(=O)c1S
inactive: SK-MEL-2 melanoma 95.6% | EKVX NSCLC 120% | SN12C renal 186% | UO-31 renal 90.8% | TK-10 renal 135% | ACHN renal 94.7% | A498 renal 180% | CCRF-CEM leukemia 106% | MOLT-4 leukemia 96.3% | SR leukemia 101% | RPMI-8226 leukemia 87.4% | OVCAR-8 ovarian 105% | OVCAR-5 ovarian 113% | OVCAR-4 ovarian 105% | SK-OV-3 ovarian 134% | IGROV1 ovarian 102% | OVCAR-3 ovarian 106% | HS 578T breast 137% | NCI/ADR-RES ovarian 109% | T-47D breast 98.6%

CCOC(=O)NCCc1nc2c([nH]1)c(=O)n(C)c(=O)n2C
inactive: SK-MEL-2 melanoma 101% | EKVX NSCLC 99.7% | SN12C renal 101% | UO-31 renal 83.3% | TK-10 renal 100% | ACHN renal 110% | A498 renal 105% | CCRF-CEM leukemia 101% | MOLT-4 leukemia 115% | SR leukemia 119% | RPMI-8226 leukemia 106% | OVCAR-8 ovarian 107% | OVCAR-5 ovarian 90.3% | OVCAR-4 ovarian 107% | SK-OV-3 ovarian 122% | IGROV1 ovarian 97.1% | OVCAR-3 ovarian 113% | HS 578T breast 104% | NCI/ADR-RES ovarian 99.8% | T-47D breast 102%

c1cc(CNC23CC4CC(CC(C4)C2)C3)cc(C[N+](Cc2cccc(CNC34CC5CC(CC(C5)C3)C4)c2)(Cc2cccc(CNC34CC5CC(CC(C5)C3)C4)c2)Cc2cccc(CNC34CC5CC(CC(C5)C3)C4)c2)c1 (stereo not given)
active: SN12C renal 7.96% [42 µM] | UO-31 renal -8.13% [42 µM] | ACHN renal -9.81% [42 µM] | CCRF-CEM leukemia 3.92% [42 µM] | MOLT-4 leukemia -21.9% [42 µM] | SR leukemia 9.46% [42 µM] | RPMI-8226 leukemia -11.6% [42 µM] | OVCAR-8 ovarian 7.24% [42 µM] | OVCAR-5 ovarian 7.78% [42 µM] | OVCAR-3 ovarian -26.9% [42 µM]
inactive: SK-MEL-2 melanoma 31.8% [42 µM] | EKVX NSCLC 30.7% [42 µM] | TK-10 renal 27.1% [42 µM] | A498 renal 50.1% [42 µM] | OVCAR-4 ovarian 29.5% [42 µM] | SK-OV-3 ovarian 61.9% [42 µM] | IGROV1 ovarian 10.9% [42 µM] | HS 578T breast 58.2% [42 µM] | NCI/ADR-RES ovarian 21.5% [42 µM] | T-47D breast 24% [42 µM]

CCOC(=O)/C=C1\SC(=Nc2ccc(C#N)cc2)N(CCN2C(=O)/C(=C/C(=O)OCC)SC2=Nc2ccc(C#N)cc2)C1=O
active: CCRF-CEM leukemia 1.57% | MOLT-4 leukemia 9.39% | SR leukemia 1.69% | RPMI-8226 leukemia -26.8% | OVCAR-8 ovarian 5.38% | OVCAR-3 ovarian 7.13%
inactive: SK-MEL-2 melanoma 80.8% | EKVX NSCLC 35.2% | SN12C renal 24.2% | UO-31 renal 56.6% | TK-10 renal 87.4% | ACHN renal 78.6% | A498 renal 63.7% | OVCAR-5 ovarian 84.4% | OVCAR-4 ovarian 50.8% | SK-OV-3 ovarian 85.4% | IGROV1 ovarian 23.7% | HS 578T breast 63.7% | NCI/ADR-RES ovarian 43.7% | T-47D breast 21.1%

C=C1C(=O)O[C@H]2[C@H]1CCC(/C=N/c1ncc(Br)cc1N)=C\CC[C@@]1(C)O[C@@H]21
active: SN12C renal -24.8% | UO-31 renal -72.3% | TK-10 renal -4.72% | ACHN renal 2.47% | CCRF-CEM leukemia 0.102% | MOLT-4 leukemia -3.09% | SR leukemia -3.64% | RPMI-8226 leukemia -24.1% | OVCAR-8 ovarian 4.39% | IGROV1 ovarian -1.81% | OVCAR-3 ovarian -58.3% | T-47D breast 5.65%
inactive: SK-MEL-2 melanoma 46.6% | EKVX NSCLC 29% | A498 renal 78% | OVCAR-5 ovarian 49.4% | OVCAR-4 ovarian 37% | SK-OV-3 ovarian 69.3% | HS 578T breast 32.4% | NCI/ADR-RES ovarian 58%

Nc1ccccc1NS(=O)(=O)c1ccc(Cl)cc1
inactive: SK-MEL-2 melanoma 93.7% | EKVX NSCLC 98.4% | SN12C renal 103% | UO-31 renal 83.9% | TK-10 renal 90.8% | ACHN renal 94.8% | A498 renal 81.5% | CCRF-CEM leukemia 96.6% | MOLT-4 leukemia 97.1% | SR leukemia 89.6% | RPMI-8226 leukemia 95% | OVCAR-8 ovarian 108% | OVCAR-5 ovarian 95.3% | OVCAR-4 ovarian 100% | SK-OV-3 ovarian 105% | IGROV1 ovarian 98.3% | OVCAR-3 ovarian 105% | HS 578T breast 98.6% | NCI/ADR-RES ovarian 97.3% | T-47D breast 106%

COc1ccc(-n2cc(-c3ccc(Cl)c(Cl)c3)[nH]c2=O)cc1OC
active: CCRF-CEM leukemia 3.68%
inactive: SK-MEL-2 melanoma 97.7% | EKVX NSCLC 93.6% | SN12C renal 102% | UO-31 renal 95% | TK-10 renal 96.6% | ACHN renal 105% | A498 renal 79.3% | MOLT-4 leukemia 144% | SR leukemia 40.1% | RPMI-8226 leukemia 97.6% | OVCAR-8 ovarian 94.6% | OVCAR-5 ovarian 90% | OVCAR-4 ovarian 89.9% | SK-OV-3 ovarian 101% | IGROV1 ovarian 102% | OVCAR-3 ovarian 111% | HS 578T breast 102% | NCI/ADR-RES ovarian 105% | T-47D breast 92.1%
